Assay results: PubChem BioAssay (NCI)
Values joined by “and” are separate entries in the source; they are usually repeats but may differ in a detail not shown here. Equal values may be shown once. About 79,000 compounds went through this panel and 15% of them were active in at least one assay; those are over-represented in the sample as a whole. A structure can be active in one record and inactive in another. Active and inactive are the calls of the source. Cut-off read from the data, not from the text of the source: active = growth inhibition above about 70%; inactive = the rest.

Experiments:
[1] = NCI Yeast Anticancer Drug Screen. Data for the mlh1 strain (AID 171);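 note: 0% = growth of vehicle-treated control cultures of the same strain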; settings: S. cerevisiae mlh1 strain growth inhibition, stronger effect = higher value
Procedure, shortened: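 A yeast strain with a defined genetic lesion serves as the test organism. Cultures receive compound or vehicle, and growth is measured.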

[2] = NCI Yeast Anticancer Drug Screen. Data for the sgs1 strain (AID 173);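 note: 0% = growth of vehicle-only control cultures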; settings: S. cerevisiae sgs1 mutant, stronger effect = higher value
Procedure, shortened: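 A genetically defined yeast mutant is incubated with the test compound, and its growth is compared to that of the same strain given vehicle.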

[3] = NCI Yeast Anticancer Drug Screen. Data for the mlh1 rad18 strain (AID 175); settings: S. cerevisiae mlh1 rad18 strain growth inhibition, stronger effect = higher value
Procedure, shortened: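 Steps: expose repair-defective yeast to compound; measure growth; express inhibition against vehicle-treated controls.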

[4] = NCI Yeast Anticancer Drug Screen. Data for the rad18 strain (AID 177); settings: S. cerevisiae rad18 mutant growth inhibition, stronger effect = higher value
Procedure, shortened: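 Measured value is growth inhibition of a yeast strain bearing a DNA repair alteration, referenced to vehicle-treated cells.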

[5] = NCI Yeast Anticancer Drug Screen. Data for the rad52 strain (AID 147);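 note: 0% = growth of vehicle-treated control cultures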; settings: S. cerevisiae rad52 mutant growth inhibition, stronger effect = higher value
Procedure, shortened: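 Here a repair-compromised yeast strain receives each compound; its growth is then quantified and normalised to vehicle-only controls.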

[6] = NCI Yeast Anticancer Drug Screen. Data for the wt1 strain (AID 149);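 note: 0% = growth of vehicle-treated wt1 cultures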; settings: S. cerevisiae wt1 strain (SPY 50644) growth inhibition, stronger effect = higher value
Procedure, shortened: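 The wt1 strain was treated with compounds, and growth was compared with vehicle-treated cultures to give inhibition.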

[7] = NCI Yeast Anticancer Drug Screen. Data for the rad50EPP+ strain (AID 151);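 note: 0% = growth of vehicle-treated control cultures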; settings: S. cerevisiae rad50 mutant strain, stronger effect = higher value
Procedure, shortened: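 Read-out is yeast growth inhibition relative to vehicle; cells used were the rad50EPP+ strain.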

[8] = NCI Yeast Anticancer Drug Screen. Data for the rad50 strain (AID 155);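 note: 0% = growth of vehicle-only cultures of the same strain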; settings: S. cerevisiae rad50 strain growth inhibition, stronger effect = higher value
Procedure, shortened: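 Cells are treated with compound, grown, and their growth is then scored against vehicle-only cultures of the same repair-deficient yeast strain.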

[9] = NCI Yeast Anticancer Drug Screen. Data for the mec2-1 strain (AID 157); settings: S. cerevisiae mec2-1 strain, stronger effect = higher value
Procedure, shortened: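 Using mec2-1 yeast: add compound, measure growth, express inhibition versus vehicle-treated cultures.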

[10] = NCI Yeast Anticancer Drug Screen. Data for the rad14 strain (AID 159);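 note: 0% = growth of vehicle-treated control cultures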; settings: S. cerevisiae rad14 strain growth inhibition, stronger effect = higher value
Procedure, shortened: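 Readout: yeast growth inhibition, referenced to vehicle-only cultures. Strain bears a defined alteration in DNA damage repair.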

[11] = NCI Yeast Anticancer Drug Screen. Data for the sgs1 mgt1 strain (AID 161);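 note: 0% = growth of cultures given vehicle only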; settings: S. cerevisiae sgs1 mgt1 strain, stronger effect = higher value
Procedure, shortened: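 Percent growth inhibition was derived by comparing compound-exposed mutant yeast with vehicle-exposed cultures. The strain carries alterations in DNA damage repair.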

[12] = NCI Yeast Anticancer Drug Screen. Data for the CLN2oe strain (AID 163);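 note: 0% = growth of vehicle-only control cultures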; settings: S. cerevisiae CLN2oe strain, stronger effect = higher value
Procedure, shortened: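 Whole-cell yeast growth assay. A strain engineered for altered cell-cycle control received compound, and inhibition relative to vehicle-treated cultures was recorded.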

[13] = NCI Yeast Anticancer Drug Screen. Data for the cln2 rad14 strain (AID 165);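 note: 0% = growth equal to vehicle treated cultures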; settings: S. cerevisiae cln2 rad14 strain, stronger effect = higher value
Procedure, shortened: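 Yeast strain cln2 rad14, bearing defects in cell cycle control and DNA repair, serves as the test system; values reflect growth inhibition compared with vehicle.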

[14] = NCI Yeast Anticancer Drug Screen. Data for the bub3 strain (AID 167); settings: S. cerevisiae bub3 mutant strain, stronger effect = higher value
Procedure, shortened: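 Part of a panel of yeast mutants defective in DNA damage repair or cell cycle regulation. Each strain is grown with compound, and inhibition is calculated relative to solvent-treated cultures.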

[15] = NCI Yeast Anticancer Drug Screen. Data for the wt2 strain (AID 169);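 note: 0% = growth of vehicle-treated yeast cultures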; settings: S. cerevisiae wt2 strain growth inhibition, stronger effect = higher value
Procedure, shortened: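 Treated yeast vs. vehicle-treated yeast: growth inhibition determined.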

[16] = at 5.0 µM (retest, dose inferred, filed as 0.5)
[17] = at 50.0 µM (retest, dose inferred, filed as 5.0)

Measured: growth inhibition

CC(C)c1cccc(O)c(=O)c1
active: [1]; at 100.0 µM 99% | [2]; at 100.0 µM 98% | [3]; at 50.0 µM 98.4% and 91.7% | [4]; at 100.0 µM 98%
40% (inactive) and 99% (active): [3]; [17]
inactive: [1]; at 1.2 µM -6% | [1]; at 3.7 µM -1% | [1]; at 11.0 µM 2% | [1]; at 33.0 µM 46% | [2]; at 1.2 µM -3% | [2]; at 3.7 µM -11% | [2]; at 11.0 µM -1% | [2]; at 33.0 µM 60% | [3]; [16] -3% and 7% | [4]; at 1.2 µM -6% | [4]; at 3.7 µM 1% | [4]; at 11.0 µM 2% | [4]; at 33.0 µM 18%

C/C=C/[P+](c1ccccc1)(c1ccccc1)c1ccccc1
inactive: [5]; at 1.2 µM 49% | [5]; at 3.7 µM 62% | [6]; at 1.2 µM 31% | [6]; at 3.7 µM 42% | [6]; at 11.0 µM 54% | [6]; at 33.0 µM 61% | [7]; at 1.2 µM 13% | [7]; at 3.7 µM 2% | [7]; at 11.0 µM -4% | [7]; at 33.0 µM 0% | [7]; at 100.0 µM 16% | [8]; at 1.2 µM 50% | [8]; at 3.7 µM 67% | [8]; [16] 48% | [9]; at 1.2 µM 21% | [9]; at 3.7 µM 44% | [9]; [16] 33% | [9]; at 11.0 µM 54% | [9]; at 33.0 µM 64% | [9]; [17] 63% | [10]; at 1.2 µM 30% | [10]; at 3.7 µM 27% | [10]; at 11.0 µM 28% | [10]; at 33.0 µM 63% | [11]; [16] 20% | [12]; at 1.2 µM 16% | [12]; at 3.7 µM 13% | [12]; at 11.0 µM 29% | [12]; at 33.0 µM 30% | [13]; [16] 9% | [13]; [17] 16% | [13]; at 50.0 µM 52.6% | [14]; at 1.2 µM 15% | [14]; at 3.7 µM 29% | [14]; [16] 25% | [14]; at 11.0 µM 49% | [14]; at 33.0 µM 67% | [15]; at 1.2 µM -1% | [15]; at 3.7 µM 12% | [15]; at 11.0 µM 18% | [15]; at 33.0 µM 47% | [1]; at 1.2 µM 30% | [1]; at 3.7 µM 43% | [1]; at 11.0 µM 63% | [1]; at 33.0 µM 68% | [2]; at 1.2 µM 19% | [2]; at 3.7 µM 31% | [2]; at 11.0 µM 55% | [2]; at 33.0 µM 61% | [3]; [16] 33% | [3]; [17] 63% | [4]; at 1.2 µM 58% | [4]; at 3.7 µM 67% | [4]; at 11.0 µM 68%
active: [5]; at 11.0 µM 70% | [5]; at 33.0 µM 83% | [5]; at 100.0 µM 92% | [6]; at 100.0 µM 86% | [8]; at 11.0 µM 72% | [8]; at 33.0 µM 86% | [8]; [17] 78% | [8]; at 50.0 µM 81.2% | [8]; at 100.0 µM 95% | [9]; at 50.0 µM 83.3% | [9]; at 100.0 µM 91% | [10]; at 100.0 µM 97% | [11]; [17] 73% | [11]; at 50.0 µM 78.3% | [12]; at 100.0 µM 78% | [14]; [17] 86% | [14]; at 50.0 µM 78.6% | [14]; at 100.0 µM 90% | [15]; at 100.0 µM 87% | [1]; at 100.0 µM 92% | [2]; at 100.0 µM 89% | [3]; at 50.0 µM 87.8% | [4]; at 33.0 µM 90% | [4]; at 100.0 µM 94%

CC(C)(C)c1ccc(O)c(C(c2ccc([N+](=O)[O-])cc2)c2cc(C(C)(C)C)ccc2O)c1
active: [5]; at 33.0 µM 79% | [5]; at 100.0 µM 84% | [6]; at 33.0 µM 81% | [6]; at 100.0 µM 90% | [8]; at 33.0 µM 85% | [8]; [17] 88% | [8]; at 50.0 µM 84.3% | [8]; at 100.0 µM 92% | [9]; at 33.0 µM 85% | [9]; [17] 94% | [9]; at 50.0 µM 89% | [9]; at 100.0 µM 92% | [10]; at 33.0 µM 71% | [10]; at 100.0 µM 90% | [11]; [17] 93% | [12]; at 33.0 µM 80% | [12]; at 100.0 µM 91% | [13]; [17] 93% | [13]; at 50.0 µM 82.8% | [14]; at 33.0 µM 88% | [14]; [17] 94% | [14]; at 50.0 µM 84.2% | [14]; at 100.0 µM 92% | [15]; at 33.0 µM 81% | [15]; at 100.0 µM 83% | [1]; at 33.0 µM 90% | [1]; at 100.0 µM 93% | [2]; at 33.0 µM 82% | [2]; at 100.0 µM 93% | [3]; [17] 93% | [3]; at 50.0 µM 80.2% | [4]; at 33.0 µM 70% | [4]; at 100.0 µM 88%
inactive: [5]; at 1.2 µM 29% | [5]; at 3.7 µM 24% | [5]; at 11.0 µM 57% | [6]; at 1.2 µM -2% | [6]; at 3.7 µM -4% | [6]; at 11.0 µM 42% | [7]; at 1.2 µM 7% | [7]; at 3.7 µM -8% | [7]; at 11.0 µM -24% | [7]; at 33.0 µM -14% | [7]; at 100.0 µM -10% | [8]; at 1.2 µM 19% | [8]; at 3.7 µM 14% | [8]; [16] 21% | [8]; at 11.0 µM 61% | [9]; at 1.2 µM -1% | [9]; at 3.7 µM 14% | [9]; [16] 7% | [9]; at 11.0 µM 57% | [10]; at 1.2 µM -9% | [10]; at 3.7 µM -24% | [10]; at 11.0 µM 14% | [11]; [16] 29% | [11]; at 50.0 µM 29.1% | [12]; at 1.2 µM 2% | [12]; at 3.7 µM 19% | [12]; at 11.0 µM 38% | [13]; [16] 43% | [14]; at 1.2 µM 9% | [14]; at 3.7 µM 16% | [14]; [16] 33% | [14]; at 11.0 µM 53% | [15]; at 1.2 µM -16% | [15]; at 3.7 µM -19% | [15]; at 11.0 µM 46% | [1]; at 1.2 µM 12% | [1]; at 3.7 µM 6% | [1]; at 11.0 µM 29% | [2]; at 1.2 µM 22% | [2]; at 3.7 µM 13% | [2]; at 11.0 µM 40% | [3]; [16] 36% | [4]; at 1.2 µM 21% | [4]; at 3.7 µM 41% | [4]; at 11.0 µM 57%
